The full ranking holds about 33,000 sequences; the median of “E-score (-0.5 to 0.5)” is about -0.0059, and the highest 2% start at about 0.26. This excerpt belongs to a sample that is enriched for the highest values.
These sequences were tested against T1, Cin5 (UniProt P40917) (assay: PBM E-score (8-mer binding enrichment) (E-score (-0.5 to 0.5)); higher = stronger / more preferred TF binding). Conditions: protein concentration: 100 nM; construct: GST-full length.
T1 sequence: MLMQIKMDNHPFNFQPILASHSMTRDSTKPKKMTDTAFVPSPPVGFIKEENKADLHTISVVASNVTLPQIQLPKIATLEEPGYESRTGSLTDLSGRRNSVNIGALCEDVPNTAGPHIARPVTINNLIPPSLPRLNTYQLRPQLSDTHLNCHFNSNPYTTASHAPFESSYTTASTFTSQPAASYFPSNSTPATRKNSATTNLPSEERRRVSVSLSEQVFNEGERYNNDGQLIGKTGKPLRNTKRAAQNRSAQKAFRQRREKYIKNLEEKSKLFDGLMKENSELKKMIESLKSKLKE
Protocol: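 Universal 'all 10-mer' protein binding microarrays (Agilent AMADID 015681) probed with GST-tagged S. cerevisiae TFs (full-length or DBD) made by in vitro transcription/translation (PURExpress), about 100-200 nM. Bound TF was detected with fluorescent anti-GST. Each ungapped 8-mer (which stands for itself and its reverse complement) is scored by the PBM enrichment score (E-score), a modified Wilcoxon-Mann-Whitney statistic from -0.5 to +0.5, computed with the Universal PBM Analysis Suite. Scale: above 0.35 generally sequence-specific binding.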
For AGTTGAAG, the “PBM E-score” value was -0.00489. In the case of AACATAAC, the “PBM E-score” value is reported as 0.223. ACCCACCC was tested, and the “PBM E-score” value was 0.323. In the case of GGAATCCA, the “PBM E-score” value is reported as 0.0132. For CAATGGTG, the “PBM E-score” value was -0.161. For ATGATTAA, the “PBM E-score” value was 0.256. For ATCCGCGA, the “PBM E-score” value was 0.015. With AGGAATCA the “PBM E-score” value was 0.172. AATTTTCC was tested, and the “PBM E-score” value was 0.289. In the case of AAATGATC, the “PBM E-score” value is reported as 0.00639. In the case of GCATTACA, the “PBM E-score” value is reported as 0.167. GGAGCTCC was tested, and the “PBM E-score” value was -0.164. In the case of ATAACTAA, the “PBM E-score” value is reported as 0.141. GAAGAACA was tested, and the “PBM E-score” value was 0.215. ATATTAAC was tested, and the “PBM E-score” value was 0.28. CTGATCGA was tested, and the “PBM E-score” value was -0.179. With ATACCTAT the “PBM E-score” value was 0.176. CACGTAAG was tested, and the “PBM E-score” value was 0.288. In the case of ACTAATAG, the “PBM E-score” value is reported as 0.277. With GTAGGGAA the “PBM E-score” value was 0.00147. With CCTAATAC the “PBM E-score” value was 0.113. In the case of CCAGCGCA, the “PBM E-score” value is reported as -0.132. For ATTTTGTG, the “PBM E-score” value was 0.139. CATATTTC was tested, and the “PBM E-score” value was 0.0909. For GATCTGGA, the “PBM E-score” value was -0.125. In the case of CGAAGATA, the “PBM E-score” value is reported as 0.266. In the case of ACAATTGT, the “PBM E-score” value is reported as 0.188. With ATAAGCAA the “PBM E-score” value was 0.349. In the case of CAATAATG, the “PBM E-score” value is reported as 0.0624. In the case of CATACTGA, the “PBM E-score” value is reported as 0.155. AAATATGA was tested, and the “PBM E-score” value was 0.245. AGCAGCGC was tested, and the “PBM E-score” value was -0.0185. In the case of CTTAGTAA, the “PBM E-score” value is reported as 0.392. In the case of GTGGAAGA, the “PBM E-score” value is reported as -0.192. CAAGCACA was tested, and the “PBM E-score” value was -0.0819. For CAAACTAC, the “PBM E-score” value was 0.0495. For ACATATTG, the “PBM E-score” value was 0.0935. With CTCAGGTA the “PBM E-score” value was 0.0217. In the case of CGCATCTA, the “PBM E-score” value is reported as 0.271. ATCAAGCA was tested, and the “PBM E-score” value was 0.114. CAATATTA was tested, and the “PBM E-score” value was 0.275. In the case of CTGCATTA, the “PBM E-score” value is reported as -0.154. ATTGCTTG was tested, and the “PBM E-score” value was 0.177. In the case of ATCCTTCC, the “PBM E-score” value is reported as -0.2. GGTGAACC was tested, and the “PBM E-score” value was -0.108. For AACGTACT, the “PBM E-score” value was 0.105. In the case of CTGATTAC, the “PBM E-score” value is reported as 0.378. With ACTATAAA the “PBM E-score” value was 0.146. For CATTATAA, the “PBM E-score” value was 0.0881. CCGCCACG was tested, and the “PBM E-score” value was -0.222. With TAATATGA the “PBM E-score” value was 0.262. For CGTGCTTA, the “PBM E-score” value was 0.273. In the case of ATGTAATA, the “PBM E-score” value is reported as 0.361. With AGCTGATG the “PBM E-score” value was 0.14. In the case of GCCTTTAC, the “PBM E-score” value is reported as -0.0984. For ATAATACC, the “PBM E-score” value was 0.258. In the case of ATTAATGA, the “PBM E-score” value is reported as 0.29. GGTTCCCA was tested, and the “PBM E-score” value was -0.0888. With ATATCGCG the “PBM E-score” value was 0.301. In the case of GATGACAA, the “PBM E-score” value is reported as 0.27. With AATTCACG the “PBM E-score” value was -0.0153. CATAGTAA was tested, and the “PBM E-score” value was 0.279. TCTATTAA was tested, and the “PBM E-score” value was 0.109. With GTGCAGGA the “PBM E-score” value was -0.0289. With AGTGAACT the “PBM E-score” value was 0.035. For CAGGAGCG, the “PBM E-score” value was -0.0881. GATCGTAA was tested, and the “PBM E-score” value was 0.116. In the case of ATGATATG, the “PBM E-score” value is reported as 0.289. With CGCCAAAC the “PBM E-score” value was -0.072. With ACGGCCGA the “PBM E-score” value was 0.0311. ACCTAAGC was tested, and the “PBM E-score” value was 0.327. ATTAGTAA was tested, and the “PBM E-score” value was 0.387. CAGGCAAC was tested, and the “PBM E-score” value was -0.0103. For ATAAGCCA, the “PBM E-score” value was 0.11. CCTATCTC was tested, and the “PBM E-score” value was 0.0294. In the case of CGATCGCC, the “PBM E-score” value is reported as 0.0437. CGCTTACC was tested, and the “PBM E-score” value was 0.15. For AAAATGGT, the “PBM E-score” value was 0.216. With AATCGTCG the “PBM E-score” value was 0.14. CCGGTTTC was tested, and the “PBM E-score” value was 0.0044. For CAATCTGC, the “PBM E-score” value was -0.0434. For GTGAGGAA, the “PBM E-score” value was -0.138. ATAATTTC was tested, and the “PBM E-score” value was 0.136. For CCCCGGGC, the “PBM E-score” value was -0.282. With ATTAGTCG the “PBM E-score” value was 0.193. With CTTTTGTA the “PBM E-score” value was 0.205. GCGGCGCC was tested, and the “PBM E-score” value was 0.115. In the case of GTGGGGTA, the “PBM E-score” value is reported as 0.181. With ATTACCAG the “PBM E-score” value was 0.18. For GGGAGCCC, the “PBM E-score” value was -0.419. For ATGACTTA, the “PBM E-score” value was 0.149. With CCATAATC the “PBM E-score” value was 0.245. With ATCCCGCG the “PBM E-score” value was 0.258. For AGCTTATG, the “PBM E-score” value was 0.296. With ATTTCTCA the “PBM E-score” value was 0.0803. With GCAAGCAA the “PBM E-score” value was 0.00274. AATGGTAA was tested, and the “PBM E-score” value was 0.233. CATAATAA was tested, and the “PBM E-score” value was 0.0985. CTATCAAA was tested, and the “PBM E-score” value was 0.199. With AGATTACT the “PBM E-score” value was 0.182. For GCTAATAC, the “PBM E-score” value was 0.153. In the case of ATGTATTC, the “PBM E-score” value is reported as 0.104. GCACTGCA was tested, and the “PBM E-score” value was -0.0484. For CTAATGGC, the “PBM E-score” value was -0.0137. For ACATCATG, the “PBM E-score” value was 0.0711. With ACTAACAT the “PBM E-score” value was 0.192. In the case of ATTTGTAG, the “PBM E-score” value is reported as 0.136. For TGCTTAAA, the “PBM E-score” value was 0.102. In the case of ATACAACC, the “PBM E-score” value is reported as 0.0923. CAACCGCC was tested, and the “PBM E-score” value was -0.126. In the case of ATACAACA, the “PBM E-score” value is reported as 0.272. For AAAGCATC, the “PBM E-score” value was 0.134. In the case of CTTAGATC, the “PBM E-score” value is reported as -0.0574. CATAATCG was tested, and the “PBM E-score” value was 0.324. With CAGTGCCG the “PBM E-score” value was -0.0996. For GAATATAA, the “PBM E-score” value was 0.112. With AGATGATA the “PBM E-score” value was 0.212. For TAATGTGA, the “PBM E-score” value was 0.292. In the case of CCCACACG, the “PBM E-score” value is reported as 0.0465. In the case of ATGATAAC, the “PBM E-score” value is reported as 0.262. In the case of CTTAACAC, the “PBM E-score” value is reported as 0.152. In the case of TAAAATTA, the “PBM E-score” value is reported as 0.178. With AATTCGCC the “PBM E-score” value was 0.154. CAAGACGA was tested, and the “PBM E-score” value was -0.0306. With TCTTAGAA the “PBM E-score” value was 0.0741. In the case of CATTAATA, the “PBM E-score” value is reported as 0.187. In the case of CTGTCAGC, the “PBM E-score” value is reported as 0.148. For CTATCGAA, the “PBM E-score” value was 0.0827. With GGTAAGTA the “PBM E-score” value was -0.00023. For ATCTAGAC, the “PBM E-score” value was -0.125. For ATAAGAAC, the “PBM E-score” value was 0.31. CAATCCCA was tested, and the “PBM E-score” value was -0.0745. In the case of TCTAATCA, the “PBM E-score” value is reported as 0.231. In the case of AACTAATA, the “PBM E-score” value is reported as 0.378. With ACAATTAT the “PBM E-score” value was 0.205. For ACCATTGG, the “PBM E-score” value was 0.0343. For AAGCTTAT, the “PBM E-score” value was 0.231. For GCTTACAA, the “PBM E-score” value was 0.248. In the case of CATAATGG, the “PBM E-score” value is reported as 0.0936. CTTATACA was tested, and the “PBM E-score” value was 0.0656. In the case of ACCGGTAC, the “PBM E-score” value is reported as -0.217. For GCCTTACA, the “PBM E-score” value was -0.253. With GAACGTAC the “PBM E-score” value was -0.115. With GGAGCTAC the “PBM E-score” value was -0.236. With ATGAATGG the “PBM E-score” value was 0.301. In the case of TACTCCTA, the “PBM E-score” value is reported as 0.066. CTTCGCCA was tested, and the “PBM E-score” value was -0.137. AGGCAGTG was tested, and the “PBM E-score” value was 0.141. ACTATGTC was tested, and the “PBM E-score” value was -0.0438. TAAATGAA was tested, and the “PBM E-score” value was 0.129. In the case of ACGGAACA, the “PBM E-score” value is reported as 0.2. In the case of CTTAGCTA, the “PBM E-score” value is reported as 0.151. ATATACAA was tested, and the “PBM E-score” value was 0.266. In the case of TAAAGGGA, the “PBM E-score” value is reported as -0.115. ACGATTAT was tested, and the “PBM E-score” value was 0.274. CCGGGGCG was tested, and the “PBM E-score” value was -0.146. For GGACATCA, the “PBM E-score” value was 0.0421. For CACACACA, the “PBM E-score” value was 0.0837. For ATCTTTAA, the “PBM E-score” value was 0.0357. With CAAGCTTA the “PBM E-score” value was 0.184. For CAGCGTAA, the “PBM E-score” value was 0.0543. In the case of ATACTCCA, the “PBM E-score” value is reported as 0.122. In the case of GCGCGGAA, the “PBM E-score” value is reported as 0.192. In the case of AAATAGAG, the “PBM E-score” value is reported as -0.0761. In the case of CGATGGCA, the “PBM E-score” value is reported as -0.0471. AGTAATAA was tested, and the “PBM E-score” value was 0.193. For GTAAGCCA, the “PBM E-score” value was 0.264. For TCGAAGAA, the “PBM E-score” value was 0.014. CCAGTCCG was tested, and the “PBM E-score” value was -0.296. CAGACGAA was tested, and the “PBM E-score” value was 0.286. With GATCGTTA the “PBM E-score” value was 0.0193. GTTAGTCA was tested, and the “PBM E-score” value was 0.0867. With AGATATGG the “PBM E-score” value was 0.26.

Source: the supplement of paper PMC3334620
